Active and inactive are the calls of the source. Unless noted, the rule behind the calls is not given here.

For assay [1], the system named is Wnt5a (protein binding on small-molecule microarray). The experiment in a line: small molecules binding Wnt5a protein – biophysical, small-molecule microarray, 635/667 nm fluorescence, primary screen (AID 1142).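 Note: fluorescence read at 667 nm with signal to noise per printed feature.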 As to conditions: 635 nm fluorescence, higher = more signal.
Assay [2] can be described thus: ATP-based viability of Huh7 replicon cells – cell-based, CellTiter-Glo luminescence, basal, 48 h, cytotoxicity control for HCV replication inhibitor project, primary screen (AID 1143).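 Note: Huh7 hepatoma cells carrying a hepatitis C replication reporter with no stimulus; test concentration not given here.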 As to conditions: higher = more signal, called active from +8 up or from −8 down.
Assay [3] in a line: Pseudomonas biofilm growth suppression – PAO1 strain, BacTiter-Glo luminescence, LB-PBS, primary screen (AID 1144). As to conditions: P. aeruginosa PAO1 biofilm, 12 h, higher = more signal.
Assay [4] can be described thus: basal CRE-LacZ reporter activity in PC12 – cell-based, unstimulated, primary screen (AID 1145). Conditions: no forskolin, luminescence, 4.5 h, higher = more signal, called active from +8 up or from −8 down.
Assay [5] can be described thus: forskolin-driven CRE-LacZ activity in PC12 – cell-based, CRE-LacZ reporter, forskolin-stimulated, primary screen (AID 1146).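 Note: PC12 cells with 6xCRE LacZ reporter stimulated by forskolin 10 µM; beta-galactosidase reporter signal reflecting CREB driven transcription.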 Conditions: luminescence, 4.5 h, higher = more signal, called active from +8 up or from −8 down.
Assay [6] addresses Streptavidin (Streptomyces avidinii) (UniProt P22629). Description: compounds binding control protein streptavidin – biophysical, small-molecule microarray, 635/667 nm fluorescence, artefact control for SMM compound annotation, primary screen (AID 1147).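 Note: signal reflects streptavidin binding to arrayed compounds as a control protein.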 As to conditions: higher = more signal.
The nature of assay [7]: probe aInhba binding on compound microarray – biochemical, small-molecule microarray, 635/667 nm fluorescence, primary screen (AID 1148).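 Note: score merges 667nm spot fluorescence with signal-to-noise for antibody binding to printed compounds.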 As to conditions: higher = more signal.
In assay [8] the target is Torsin-1A (Homo sapiens) (UniProt O14656). Description: TOR1A wild-type binding on microarray – cell lysate, small-molecule microarray, lysate, 635/667 nm, primary screen (AID 1149). As to conditions: COS7 hTOR1A-WT lysate, 635 nm fluorescence, higher = more signal.
Sequence of Torsin-1A (Homo sapiens) (O14656 whole entry, looked up): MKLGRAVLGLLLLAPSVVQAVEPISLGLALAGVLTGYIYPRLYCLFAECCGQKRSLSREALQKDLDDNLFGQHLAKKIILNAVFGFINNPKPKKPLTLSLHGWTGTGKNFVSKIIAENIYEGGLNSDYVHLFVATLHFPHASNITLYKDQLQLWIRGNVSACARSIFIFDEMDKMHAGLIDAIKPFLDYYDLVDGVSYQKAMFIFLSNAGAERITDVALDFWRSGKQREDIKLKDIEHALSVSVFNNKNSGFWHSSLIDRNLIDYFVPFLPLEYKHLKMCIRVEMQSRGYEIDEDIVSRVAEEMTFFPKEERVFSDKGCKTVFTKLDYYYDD
Assay [9] shares this target. The experiment in a line: torsin A mutant lysate binding on microarrays – cell lysate, small-molecule microarray, COS7 lysate, 635/667 nm fluorescence, primary screen (AID 1150).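 Note: score pools 667 nm emission and signal to noise measuring lysate protein binding.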 Conditions: COS7 hTOR1A mutant lysate, 635 nm fluorescence, higher = more signal.
The subject of assay [10] is Sonic hedgehog protein (Shh). Description: Sonic hedgehog microarray binding compounds – biochemical, small-molecule microarray, 635/667 nm fluorescence, primary screen (AID 1151).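 Note: Shh protein binding to compounds spotted on small-molecule microarray slides; score combines spot fluorescence intensity with signal-to-noise across triplicate slides.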 As to conditions: 635 nm fluorescence, higher = more signal.

Sequence of Streptavidin (Streptomyces avidinii) (P22629 whole entry, looked up): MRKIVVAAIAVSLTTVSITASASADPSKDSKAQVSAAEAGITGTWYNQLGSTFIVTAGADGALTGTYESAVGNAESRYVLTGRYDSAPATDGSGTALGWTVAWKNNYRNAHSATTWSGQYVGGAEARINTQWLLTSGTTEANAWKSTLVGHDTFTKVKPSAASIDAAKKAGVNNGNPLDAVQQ

Consider `CC(C)=CCCC(C)=CCON=C1C[C@@H](O)[C@@H](O)[C@@H]2[C@@H]3C(=O)N(c4ccc(F)cc4F)C(=O)[C@@H]3CC[C@@H]12`, for which the composite z-score in assay [1] is 0.291; in [6] it was 1.45; in [7] it was -0.152; with Torsin-1A (Homo sapiens) [8], 0.815; with Torsin-1A (Homo sapiens) [9], -0.0827; in [10], 1.97. Further, the z-score was -1.52 (inactive) in assay [2], -0.665 (inactive) in assay [3], 1.24 (inactive) in [4] and 0.671 (inactive) in assay [5].

`COc1ccc(O[C@H]2C=C[C@@H](c3ccccc3)O[C@@H]2CON=C(C)C)cc1`: the composite z-score in assay [1] was -0.0515; in assay [6], 0.446; in assay [7], -0.004; with Torsin-1A (Homo sapiens) [8], -0.0422; in the assay with Torsin-1A (Homo sapiens) [9], -0.222; in assay [10], -0.114. In addition, the z-score is 0.361 (inactive) in assay [2], -0.385 (inactive) in [3], 0.113 (inactive) in assay [4] and 0.177 (inactive) in assay [5].

`CON=C1[C@H]2CCn3c(=O)n(-c4ccccc4)c(=O)n3[C@H]2[C@H](O)[C@@H]2O[C@H]12`: the composite z-score was 0.0275 in assay [1]; 0.0011 in assay [6]; -0.268 in [7]; 0.144 with Torsin-1A (Homo sapiens) [8]; 0.606 with Torsin-1A (Homo sapiens) [9]; 0.435 in assay [10]. In addition, the z-score in assay [2] is 0.653 (inactive); in assay [3], -0.633 (inactive); in assay [4] it was 1.55 (inactive); in [5], 0.236 (inactive).

Take `CCOC(=O)[C@H](CC(C)C)NC(=O)CCC1CC(OC(=O)NCc2ccc3c(c2)OCO3)CC2(CCCC(COC(=O)NCCCN3CCCC3=O)O2)O1` (stereo not given in full): the composite z-score worked out at 0.353 in assay [1]; 0.657 in [6]; 0.0154 in assay [7]; 0.232 with Torsin-1A (Homo sapiens) [8]; 0.92 with Torsin-1A (Homo sapiens) [9]; 1.74 in [10]. Moreover, the z-score in assay [2] is -0.255 (inactive); in assay [3] it was -0.767 (inactive); in assay [4], 0.0167 (inactive); in assay [5] it was -0.413 (inactive).

Turning to `CCOC(=O)[C@H](CC(C)C)NC(=O)CCC1CC(OC(=O)NCCc2ccc(F)cc2)CC2(CCCC(COC(=O)NCC(c3ccccc3)c3ccccc3)O2)O1` (stereo not given in full), the composite z-score was 0.228 in assay [1]; 1.22 in assay [6]; 0.0111 in assay [7]; -0.106 with Torsin-1A (Homo sapiens) [8]; 0.241 in the assay with Torsin-1A (Homo sapiens) [9]; 0.721 in assay [10]. The z-score is -0.361 (inactive) in assay [2], -0.427 (inactive) in assay [3], -0.438 (inactive) in [4] and -0.292 (inactive) in [5].

In the case of `C#CCCCON=C1C[C@@H](O)[C@@H](O)[C@@H]2[C@@H]3C(=O)N(c4ccc(F)cc4F)C(=O)[C@@H]3CC[C@H]12`, the composite z-score is 0.166 in [1]; -0.222 in [6]; -0.183 in assay [7]; 0.696 with Torsin-1A (Homo sapiens) [8]; 1.31 with Torsin-1A (Homo sapiens) [9]; 0.782 in assay [10]. The z-score in assay [2] is -1.71 (inactive); in assay [3] it was -0.203 (inactive); in [4], -0.475 (inactive); in assay [5], 0.278 (inactive).

With `O=C1C=C[C@@H](O)[C@@H]2[C@@H]3C(=O)N(C[C@@H]4CCCO4)C(=O)[C@@H]3CC[C@@H]12`, the composite z-score in [1] was -0.142; in assay [6], -0.029; in assay [7] it was -0.0424; with Torsin-1A (Homo sapiens) [8] it was 0.294; in the assay with Torsin-1A (Homo sapiens) [9], 0.462; in [10] it was 0.159. The z-score was -0.228 (inactive) in assay [2], 0.477 (inactive) in assay [3], -0.295 (inactive) in assay [4] and -0.593 (inactive) in assay [5].

As for `COC(=O)[C@H](C)NC(=O)CCC1CC(OC(=O)NCc2ccc3c(c2)OCO3)CC2(CCCC(COC(=O)NCC3CCCCC3)O2)O1` (stereo not given in full), the composite z-score in assay [1] was 0.283; in assay [6], 0.543; in assay [7] it was -0.0719; with Torsin-1A (Homo sapiens) [8], 0.174; with Torsin-1A (Homo sapiens) [9], 0.433; in [10], 1.72. The z-score in assay [2] was -0.643 (inactive); in assay [3], -0.112 (inactive); in assay [4], 0.104 (inactive); in assay [5] it was 1.35 (inactive).

Turning to `CCN1C(=O)[C@H]2[C@H]3[C@H](O)[C@H](O)CC(=NOC[C@H]4O[C@H](c5ccccc5)C=C[C@@H]4Oc4ccc(OC)cc4)[C@@H]3CC[C@H]2C1=O`, the composite z-score in assay [1] came to 0.353; in [6], 0.29; in assay [7], 0.0497; with Torsin-1A (Homo sapiens) [8], 0.66; with Torsin-1A (Homo sapiens) [9] it was 0.586; in assay [10], 0.827. The z-score in assay [2] was -0.509 (inactive); in [3], 1.13 (inactive); in assay [4] it was 0.843 (inactive); in assay [5] it was 0.126 (inactive).

Take `CCN1C(=O)[C@H]2[C@H]3[C@H](O)[C@H](O)CC(=NNC(=O)OCc4ccc(OC)cc4)[C@@H]3CC[C@H]2C1=O`: the composite z-score in [1] is -0.0453; in [6], -0.0023; in [7] it was -0.0521; with Torsin-1A (Homo sapiens) [8] it was -1.18; in the assay with Torsin-1A (Homo sapiens) [9], -0.703; in assay [10], -1.17. Besides, the z-score in assay [2] is 0.821 (inactive); in [3], -0.409 (inactive); in [4], -0.291 (inactive); in assay [5], -0.523 (inactive).

For `CC(C)CON=C1C[C@@H](O)[C@@H](O)[C@@H]2[C@@H]3C(=O)N(C[C@@H]4CCCO4)C(=O)[C@@H]3CC[C@@H]12`, the composite z-score is 0.0867 in assay [1]; -0.265 in assay [6]; -0.0987 in assay [7]; -0.25 with Torsin-1A (Homo sapiens) [8]; 0.0844 with Torsin-1A (Homo sapiens) [9]; -0.321 in assay [10]. Besides, the z-score in [2] is 1.13 (inactive); in assay [3], -0.184 (inactive); in assay [4], -0.0246 (inactive); in [5], 0.436 (inactive).

For `CC(C)CON=C1[C@H]2CCn3c(=O)n(Cc4cc5c(cc4Cl)OCO5)c(=O)n3[C@H]2[C@H](O)[C@@H]2O[C@H]12`, the composite z-score is 0.26 in [1]; 1.49 in assay [6]; -0.0332 in [7]; 1.39 with Torsin-1A (Homo sapiens) [8]; 0.49 in the assay with Torsin-1A (Homo sapiens) [9]; 0.504 in [10]. The z-score in assay [2] is -2.89 (inactive); in [3], 0.376 (inactive); in assay [4], 1.87 (inactive); in assay [5], 0.819 (inactive).

On to `CCOC(=O)[C@H](Cc1ccccc1)NC(=O)CCC1CC(OC(=O)NCCc2ccc(F)cc2)CC2(CCCC(COC(=O)NCCc3ccccc3OC)O2)O1` (stereo not given in full), for which the composite z-score in assay [1] was 0.359; in assay [6], 0.536; in [7] it was -0.0897; with Torsin-1A (Homo sapiens) [8], 0.196; with Torsin-1A (Homo sapiens) [9] it was 0.721; in [10], 1.54. Besides, the z-score in assay [2] is -0.131 (inactive); in [3], 0.248 (inactive); in [4] it was 0.198 (inactive); in [5] it was -0.099 (inactive).

Turning to `COc1cccc([C@H]2Oc3ccc(OC)cc3C(=NOC(C)CN3CCCCc4nc(C)c(C)cc43)[C@@H]2O)c1` (stereo not given in full), the composite z-score in [1] was 0.292; in [6], -0.519; in [7], -0.024; in the assay with Torsin-1A (Homo sapiens) [8], 0.242; with Torsin-1A (Homo sapiens) [9], -0.14; in assay [10], 0.291. In addition, the z-score in assay [2] is -1.77 (inactive); in [3], 0.979 (inactive); in assay [4] it was 5.7 (inactive); in assay [5], 0.323 (inactive).

With `CC(=O)OC[C@H]1O[C@H](C#Cc2ccccc2)C=C[C@@H]1OC(C)=O`, the composite z-score is -0.118 in assay [1]; 0.0752 in assay [6]; -0.182 in assay [7]; 0.398 with Torsin-1A (Homo sapiens) [8]; -0.0454 with Torsin-1A (Homo sapiens) [9]; 0.337 in assay [10]. Moreover, the z-score is -2.96 (inactive) in assay [2], 0.908 (inactive) in assay [3], -0.256 (inactive) in assay [4] and 3.76 (inactive) in [5].

Source of the values: PubChem BioAssay.
